Experiment [1] is described as follows: qHTS assay to identify small molecule agonists of the NFkB signaling pathway (AID 1159509; active means well fitted curve in the direction sought with a large enough effect in the signal ratio in the repeat runs, not every such curve was filed as active; the % refers to the signal ratio; further: series mostly up to about 61 µM). The method in brief:
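After overnight attachment, reporter cells received test compounds, DMSO or positive controls and were incubated 5 hr at 37 C. FRET substrate was then added for 1.5 hr at room temperature before dual-emission fluorescence reading.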
(qHTS replaces the single test concentration by a dilution series.)

Experiment [2] is described as follows: qHTS assay to identify small molecule agonists of the NFkB signaling pathway - cell viability counter screen (AID 1159515; calls by dose curve; further: series mostly up to about 61 µM; nearly all actives have a fitted effect of over 55% in size). Put shortly:
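Viability in NFkB-bla ME-180 cells was measured by CellTiter-Glo luminescence, 30 min room temperature, in wells already treated 5 hr with compounds and read for reporter FRET.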

Experiment [3] is described as follows: qHTS assay to identify small molecule agonists of the endoplasmic reticulum stress response signaling pathway (AID 1159516; active means well fitted activation curve with a large enough effect in the signal ratio in the repeat runs, not every such curve was filed as active; the % refers to the signal ratio). Put shortly:
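ER stress element reporter (bla) in HeLa. 1,500 cells/well, overnight attachment; 5 hr compound; 2 hr RT substrate; dual-emission fluorescence.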

Experiment [4] is described as follows: qHTS assay to identify small molecule agonists of the endoplasmic reticulum stress response signaling pathway - cell viability counter screen (AID 1159517; calls by dose curve;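 further: HeLa cells carrying an ER stress response element beta-lactamase reporter; series mostly up to about 61 µM; nearly all actives have a fitted effect of over 50% in size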). Put shortly:
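Cells, HeLa ESRE-bla; density, 1,500/well; dosing, 5 hr at 37 C, 5% CO2; readout, CellTiter-Glo luminescence after 30 min RT.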

A short description of experiment [5]: qHTS assay to identify small molecule antagonists of the retinoid-related orphan receptor gamma (ROR-gamma) signaling pathway - cell viability counter screen (AID 1159520). Further: nearly all actives have a fitted effect of over 50% in size. Put shortly:
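Cytotoxicity was read from cellular ATP (CellTiter-Glo luminescence) after 16 hr at 37 C with 1 uM doxycycline induction. The inducer was added 2 hr after compound transfer to Tet-on ROR gamma CHO cells.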

Experiment [6] concerns the target Nuclear receptor ROR-gamma (Homo sapiens) (UniProt P51449). As to the kind of experiment: qHTS assay to identify small molecule antagonists of the retinoid-related orphan receptor gamma (ROR-gamma) signaling pathway (AID 1159521;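 further: CHO cells with doxycycline inducible ROR-gamma driving an RORE luciferase reporter; top concentration of the series differs between compounds; nearly all actives have a fitted effect of over 50% in size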). The method in brief:
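Readout: ONE-Glo luciferase luminescence, 30 min at room temperature. System: Tet-on RORγ CHO, RORE-LUC. Sequence: compound 2 h, doxycycline 1 uM final, 16 h at 37 C.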

Experiment [7] can be described thus: qHTS assay to identify small molecule agonists of the AP-1 signaling pathway - cell viability counter screen (AID 1159525; calls by dose curve; further: nearly all actives have a fitted effect of over 55% in size). The method in brief: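 Luminescent ATP readout (Cell Titer Glo, 30 min RT), normalised to DMSO and tetra n-octyl ammonium bromide controls. Cells were ME-180 AP-1-bla in 0.5% dialyzed FBS Opti-MEM, with a 5 h, 37 °C compound exposure.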

Experiment [8] in a line: qHTS assay to identify small molecule agonists of the AP-1 signaling pathway (AID 1159526; calls by dose curve).
For experiment [9], the target named is Retinoic acid receptor RXR-alpha (Homo sapiens) (UniProt P19793). As to the kind of experiment: qHTS assay to identify small molecule agonists of the RXR signaling pathway (AID 1159527; calls by dose curve; further: nearly all actives have a fitted effect of over 35% in size; further: potency means the concentration at half of the fitted maximal effect). The method in brief:
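Reporter activation is measured as beta-lactamase activity via FRET substrate cleavage (emission 460/530 nm) in HEK 293T cells expressing an RXR-alpha-driven bla construct, following 16 hr compound exposure at 37 C.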

Experiment [10] in a line: qHTS assay to identify small molecule agonists of the RXR signaling pathway - cell viability counter screen (AID 1159529). Further: series mostly up to about 77 µM; nearly all actives have a fitted effect of over 50% in size. Put shortly: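 Tox21 10K compounds were tested for cytotoxicity against GeneBLAzer RXR-alpha HEK 293T cells grown in 2% charcoal-stripped FBS. Exposure lasted 16 hr at 37 C, 5% CO2; viability read by CellTiter-Glo luminescence.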
The nature of experiment [11]: qHTS assay to identify small molecule antagonists of the retinoid acid receptor (RAR) signaling pathway - cell viability counter screen (AID 1159551). Further: nearly all actives have a fitted effect of over 35% in size. The method in brief: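 Following overnight attachment, C3RL4 reporter cells received DMSO-dissolved compounds and then retinol (1 uM final). Six hours later at 37 C, ATP content was measured by CellTiter-Glo luminescence.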

A short description of experiment [12]: qHTS assay to identify small molecule antagonists of the retinoic acid receptor (RAR) signaling pathway (AID 1159552; further: nearly all actives have a fitted effect of over 50% in size). The method in brief: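 Overnight-plated C3RL4 reporter cells get compound, then retinol to 1 uM final; plates sit 6 hr at 37 C, 5% CO2. A luciferase reagent is added and light output recorded after 30 min at room temperature.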
Experiment [13] is described as follows: qHTS assay to identify small molecule agonists of the retinoic acid receptor (RAR) signaling pathway (AID 1159553). Put shortly: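 Cell line C3RL4, RARE luciferase reporter. Treatment: compounds in DMSO, 6 hr, 37 C, 5% CO2, after overnight plating. Detection: luminescence, 30 min RT after reagent.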
Experiment [14] is described as follows: qHTS assay to identify small molecule antagonists of the estrogen related receptor (ERR) signaling pathway from Tox21 library - cell viability counter screen (AID 1224834). Further: nearly all actives have a fitted effect of over 30% in size. The method in brief: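 Viability readout (CellTiter-Fluor fluorescence, 30 min at 37 C) multiplexed with the ERR assay; cells treated 17.5 h at 37 C with compounds delivered in DMSO.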

SMILES strings stand for the structures. Several values for one entry are separate records, joined by “and”; a condition that tells them apart may be missing. Equal entries are not always repeated. Results filed as inconclusive are left out. Some structures have more than one record in an assay (separate samples or runs), and their calls can disagree. Activity calls are given as the source filed them. Unless noted, the call rests on the fitted dose curve; in most records, active means well fitted curve in the direction sought with a large enough effect in the repeat runs; inconclusive means weak or mixed curves; inactive means no such curve, though single readings can be large; an effect the other way counts as inactive or inconclusive.

Sequence of Retinoic acid receptor RXR-alpha (Homo sapiens) (P19793 whole entry, looked up): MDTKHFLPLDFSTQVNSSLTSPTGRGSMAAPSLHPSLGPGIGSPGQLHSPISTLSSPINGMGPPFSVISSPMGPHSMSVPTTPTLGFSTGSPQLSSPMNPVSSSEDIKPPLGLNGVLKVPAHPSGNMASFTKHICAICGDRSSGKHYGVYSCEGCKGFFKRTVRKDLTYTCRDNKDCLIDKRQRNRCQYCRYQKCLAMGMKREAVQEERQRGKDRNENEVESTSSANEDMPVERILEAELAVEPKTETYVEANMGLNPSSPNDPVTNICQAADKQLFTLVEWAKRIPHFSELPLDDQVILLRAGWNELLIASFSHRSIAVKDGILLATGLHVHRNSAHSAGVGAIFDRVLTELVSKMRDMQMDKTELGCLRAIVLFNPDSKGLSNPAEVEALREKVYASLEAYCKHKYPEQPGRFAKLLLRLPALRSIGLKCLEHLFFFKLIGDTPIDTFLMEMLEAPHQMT

For `CC(C)OC=O`, the outcome in experiment [1] and in [8] was inactive. Further, the Potency result in [2], in experiment [3], in [4], in experiment [5], in experiment [6] and in experiment [7] was “inactive” throughout. The Potency entry in [9], in experiment [10], in experiment [11], in [12], in [13] and in experiment [14] was “inactive” throughout.
Turning to `Cc1ncc[nH]1`, the compound was classed as inactive in experiment [1] and in [8]. Moreover, the Potency entry in experiment [2], in experiment [3], in experiment [4], in [5], in experiment [6] and in [7] was “inactive” throughout. The Potency entry in experiment [10], in experiment [11], in experiment [12] and in experiment [13] was “inactive” throughout.
Consider `O=CCc1ccccc1`, for which the compound was classed as inactive in experiment [1] and in experiment [8]. The Potency entry in [2], in experiment [3], in experiment [4], in experiment [5], in experiment [6] and in [7] was “inactive” in each case. The Potency entry in experiment [9], in experiment [10], in [11], in experiment [12], in experiment [13] and in experiment [14] was “inactive” each time.
Turning to `Clc1nc(Cl)c(Cl)c(Cl)c1Cl`, the compound was called inactive in experiment [1] and in experiment [8]. Further, the Potency result in [2], in experiment [3], in experiment [4], in [5], in experiment [6] and in [7] was “inactive” each time. For the same compound, the Potency result in experiment [9], in experiment [10], in [11], in [12], in experiment [13] and in experiment [14] was “inactive” each time.
Take `O=S(=O)(O)c1ccc(O)cc1`: the outcome in experiment [1] and in experiment [8] was inactive. The Potency entry in experiment [2], in [3], in [4], in experiment [5], in experiment [6] and in experiment [7] was “inactive” in each case. Further, the Potency entry in experiment [9], in [10], in [11], in experiment [12], in [13] and in [14] was “inactive” each time.
As to `CC(=O)c1ccccn1`, the compound was classed as inactive in experiment [1] and in [8]. Moreover, the Potency entry in experiment [2], in experiment [3], in experiment [4], in [5], in experiment [6] and in experiment [7] was “inactive” in each case. The Potency entry in experiment [9], in [11], in [12] and in experiment [13] was “inactive” throughout.
As for `CC(C)CC(C)(O)C#CC(C)(O)CC(C)C` (centres undefined), the outcome in experiment [1] and in experiment [8] was inactive. The Potency entry in experiment [2], in experiment [3], in [4], in experiment [5], in experiment [6] and in experiment [7] was “inactive” in each case. In addition, the Potency entry in experiment [11], in experiment [12], in experiment [13] and in experiment [14] was “inactive” throughout. In addition, the Potency in experiment [9] is 12.1 µM (active) and inactive.
Take `COc1ccccc1/C=C/C=O`: the call in [1] and in [8] was inactive. Also, the Potency result in experiment [2], in experiment [3], in experiment [4], in [5], in experiment [6] and in experiment [7] was “inactive” throughout. For the same compound, the Potency entry in [9] and in experiment [11] was “inactive” each time.
Consider `C=C(C)C(=O)OCCOC(=O)C(=C)C`, for which the compound was called inactive in [1] and in experiment [8]. Further, the Potency entry in [2], in experiment [3], in experiment [4], in experiment [5], in experiment [6] and in experiment [7] was “inactive” in each case. In addition, the Potency result in [9], in experiment [10], in [11], in experiment [12], in experiment [13] and in [14] was “inactive” each time.
For `O=C(COc1ccc(Cl)cc1)N1CCN(Cc2ccc3c(c2)OCO3)CC1`, the result in experiment [1] and in experiment [8] was inactive. In addition, the Potency result in experiment [2], in [3], in experiment [4], in experiment [5], in experiment [6] and in experiment [7] was “inactive” throughout. Also, the Potency entry in [10] and in experiment [11] was “inactive” in each case.
For `C=CC(C)(CCC=C(C)C)OC(C)=O` (centres undefined), the result in experiment [1] and in [8] was inactive. For the same compound, the Potency entry in experiment [2], in experiment [3], in [4], in experiment [5], in [6] and in experiment [7] was “inactive” in each case. For the same compound, the Potency entry in experiment [9], in experiment [11], in experiment [12] and in experiment [13] was “inactive” throughout.
As for `CCC(C)CO` (centres undefined), the compound was called inactive in experiment [1] and in experiment [8]. The Potency entry in experiment [2], in experiment [3], in experiment [4], in experiment [5], in [6] and in experiment [7] was “inactive” in each case. The Potency entry in experiment [9], in experiment [10], in [11], in experiment [12], in experiment [13] and in experiment [14] was “inactive” throughout.
Consider `CCCCCCCCCC(=O)OC`, for which the compound was called inactive in [1] and in experiment [8]. The Potency entry in experiment [2], in experiment [3], in experiment [4], in experiment [5], in [6] and in [7] was “inactive” in each case. In addition, the Potency result in experiment [10], in experiment [11], in experiment [12] and in experiment [13] was “inactive” each time.
As to `c1cc(-c2ccncc2)ccn1`, the result in experiment [1] and in [8] was inactive. Besides, the Potency result in experiment [2], in [3], in experiment [4], in [5], in [6] and in experiment [7] was “inactive” each time. The Potency result in experiment [9], in experiment [11], in experiment [12] and in experiment [13] was “inactive” each time.
As for `COC(=O)c1ccccc1`, the outcome in experiment [1] and in [8] was inactive. Also, the Potency result in experiment [2], in experiment [3], in [4], in experiment [5], in experiment [6] and in experiment [7] was “inactive” each time. In addition, the Potency result in experiment [10] and in experiment [11] was “inactive” throughout.
On to `CC(=O)CC/C=C(\C)CCC=C(C)C`, for which the result in experiment [1] and in experiment [8] was inactive. Further, the Potency entry in experiment [2], in [3], in experiment [4], in [5], in experiment [6] and in experiment [7] was “inactive” in each case. Besides, the Potency result in experiment [9], in [10] and in experiment [11] was “inactive” in each case.
Regarding `Cc1c(C(N)=O)cc([N+](=O)[O-])cc1[N+](=O)[O-]`, the compound was called inactive in experiment [1] and in experiment [8]. In addition, the Potency result in experiment [2], in experiment [3], in experiment [4], in [5], in [6] and in [7] was “inactive” throughout. For the same compound, the Potency entry in experiment [9], in [11] and in experiment [14] was “inactive” each time.
As for `CCCc1c(OCCCCc2nn[nH]n2)ccc(C(C)=O)c1O`, the result in experiment [1] and in [8] was inactive. For the same compound, the Potency entry in [2], in experiment [3], in [4], in experiment [5], in experiment [6] and in experiment [7] was “inactive” throughout. Also, the Potency result in experiment [11] and in experiment [14] was “inactive” each time. For the same compound, in experiment [9], the Potency is 54.9 µM (active) and 23.9 µM (active).
Take `c1ccncc1`: the compound was classed as inactive in experiment [1] and in experiment [8]. For the same compound, the Potency entry in [2], in experiment [3], in experiment [4], in experiment [5], in [6] and in experiment [7] was “inactive” in each case. Moreover, the Potency entry in experiment [9], in experiment [10], in [11], in [12], in experiment [13] and in [14] was “inactive” throughout.
Regarding `COC(=O)Nc1nc2ccc(S(=O)c3ccccc3)cc2[nH]1` (centres undefined), the result in [1] and in experiment [8] was inactive. Also, the Potency result in experiment [2], in experiment [3], in experiment [4], in [5], in experiment [6] and in experiment [7] was “inactive” in each case. In addition, the Potency result in [9] and in [11] was “inactive” in each case.

(Values after PubChem BioAssay (Tox21).)
